Cycloheximide cs – Cycloheximide Counterscreen for Small Molecule Inhibitors of Shiga Toxin; cell reporter, cycloheximide protein synthesis inhibition counterscreen; max response, %; 12% of 300,000 active; AID 2314, 2010; in the data active = max response mostly above about 13%, no sharp cut-off; inactive = mostly below about 14%; also: read at 38.3 µM for the half of the compounds with a filed dose
Pf growth 48h – Primary qHTS for delayed death inhibitors of the malarial parasite plastid, 48 hour incubation; P. falciparum luciferase growth in erythrocytes, 48 h; Potency, µM (highest dose often 28.7 µM), most hits filed as inhibitors; 5.9% of 310,000 active; AID 504832, 2011
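Erythrocytes infected with P. falciparum carrying an integrated firefly luciferase reporter (2% hematocrit, 0.1% parasitemia final) were exposed to compounds in RPMI 1640 with 0.5% Albumax at 37 C, 5% CO2. Growth inhibition was scored as reduced luminescence.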
HCV inhibitor – qHTS Assay for Inhibitors of Hepatitis C Virus (HCV). Huh7.5.1 HCVcc-Cre infection, luciferase reporter, 44 h. Potency, µM (doses to about 41.8 µM), most hits filed as inhibitors. 3.4% of 340,000 active. AID 651820, 2012
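Cells seeded at 1,000/well and cultured 4 h, then compounds added followed by HCVcc-Cre virus (~0.5 moi). After 44 h further culture, luciferase substrate was added, plates held 15 min at room temperature, and luminescence read for 15 sec.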
Shiga inhibitor – A qHTS for Small Molecule Inhibitors of Shiga Toxin | Vero cells, Shiga toxin protein synthesis inhibition reporter | inhibition, % at 38.7 µM | 9.2% of 290,000 active | AID 2315, 2010; in the data active = inhibition mostly above about 28%, no sharp cut-off; inactive = mostly below about 43%
Pf growth 96h – Primary qHTS for delayed death inhibitors of the malarial parasite plastid, 96 hour incubation; Potency, µM (highest dose often 28.7 µM), most hits filed as inhibitors; 6.9% of 320,000 active; P. falciparum luciferase reporter growth, 96 h; AID 504834, 2011
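P. falciparum expressing integrated firefly luciferase, in erythrocytes at 2% hematocrit, 0.05% parasitemia, incubated with compounds 96 h at 37 C, 5% CO2. Growth inhibition read as loss of luminescence; two-generation exposure targets delayed-death apicoplast inhibitors.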
AMA1 RON2 block – qHTS for Inhibitors of AMA1-RON; Towards Development of Antimalarial Drug Lead: Primary Screen; 0.2% of 360,000 active; Potency, µM (titrated, usually from 58.2 µM), actives largely listed as inhibitors; Plasmodium falciparum AMA1 (3D7) - RON2 peptide interaction; AlphaScreen AMA1-biotinylated RON2 peptide binding; also: nearly all actives have a fitted effect of over 45% in size
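AMA1 (3D7) with his tag at 25 nM final met compounds first, then biotinylated RON2 peptide at 25 nM; detection used donor plus acceptor beads, 10 µg/mL apiece, read by AlphaScreen after 30 min at room temperature.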
Each line names hits and unclear results; the compound was inactive in the other large screens. Shown are actives, neighbours in structure and some others; about 21% of the full set was active somewhere. Unless noted, calls follow the shape of the dose curve; as a rule, active = well fitted curve in the direction sought with a large enough effect; inconclusive = small, poorly fitted or top-dose-only effect, or another doubt; inactive = no such curve, though single readings can be large; an effect the other way counts as inactive or inconclusive.

COc1ccc(S(=O)(=O)N(C(=O)c2ccco2)c2cc3sc(=O)oc3c3ccccc23)cc1	Pf growth 48h inconclusive
O=C(NC(=S)N1CCN(c2nc(-c3ccccc3)cs2)CC1)c1cncc(Br)c1	Pf growth 48h inconclusive, Pf growth 96h inconclusive
COc1ccccc1N1CCN(Cc2ccco2)CC1	Pf growth 48h 2.3µM, AMA1 RON2 block inconclusive
CC(NC(=O)COC(=O)c1ccccc1SCC(=O)N1CCCC1)c1ccccc1 (centres undefined)	none (no result: Cycloheximide cs, Shiga inhibitor)
COC(=O)CCSC(=S)N1CCOCC1	none
C[C@@H](O)[C@H]1C(=O)N2C(C(=O)O)=C(S[C@@H]3CN[C@H](CNS(N)(=O)=O)C3)[C@H](C)[C@H]12	none (no result: Cycloheximide cs, HCV inhibitor, Shiga inhibitor, AMA1 RON2 block)
Cc1onc(-c2c(Cl)cccc2Cl)c1C(N)=S	none
CCOc1ccc(C(=O)Nc2ccc3nc(N4CCN(CC)CC4)cc(C)c3c2)cc1	Pf growth 48h 2.3µM, HCV inhibitor inconclusive
CCOC(=O)CN(C(=O)Cn1nnc(-c2ccc(OC)cc2)n1)C(C(=O)NC1CCCC1)c1ccc(F)cc1 (centres undefined)	Pf growth 48h 13µM, HCV inhibitor inconclusive, Pf growth 96h 15µM
Cn1c(=O)[nH]c(=O)c2c1nc(N1CCCCCC1)n2CCOc1ccccc1	none
O=C(COC(=O)Cn1cnc2ccccc21)Nc1cc2c(cc1Cl)C(=O)c1ccccc1C2=O	Cycloheximide cs 37, HCV inhibitor inconclusive, Shiga inhibitor 50
COc1ccc(-c2oc(=O)c3cc(OC)c(OC)cc3c2-c2cc(F)cc(OC)c2)cc1	Pf growth 48h inconclusive, HCV inhibitor inconclusive, Pf growth 96h 2.9µM (no result: Cycloheximide cs, Shiga inhibitor)
Oc1ccc(Cl)cc1	none (no result: Cycloheximide cs, Shiga inhibitor)
CCOC(=O)[C@H]1[C@H]2COc3ccc(OC)cc3[C@@H]2N2C(=O)CN(Cc3ccccc3)C(=O)[C@@]12C	Pf growth 48h 10.4µM, Pf growth 96h inconclusive (no result: Cycloheximide cs, Shiga inhibitor)
CNC(=O)/C(C#N)=C/c1c(N2CCN(c3cccc(Cl)c3)CC2)nc2c(C)cccn2c1=O	Pf growth 96h inconclusive
CC(=O)c1ccc(NC(=S)NC(C)CCc2ccccc2)cc1 (centres undefined)	Pf growth 48h inconclusive, Pf growth 96h 9.28µM
O=C1CCC/C1=c1\s/c(=C/c2cccnc2)c(=O)n1-c1ccccc1	none (no result: Cycloheximide cs, Pf growth 48h, Shiga inhibitor, Pf growth 96h)
CC(C)Oc1ccc2ccccc2c1CNC[C@H]1O[C@@H](n2cnc(C(N)=O)n2)[C@H](O)[C@@H]1O	HCV inhibitor 5.01µM (no result: Cycloheximide cs, Pf growth 48h, Shiga inhibitor, Pf growth 96h)
CC1(C(=O)NCc2ccccc2)CN(S(C)(=O)=O)CC(=O)N1C1CC1 (centres undefined)	none (no result: Cycloheximide cs, Pf growth 48h, HCV inhibitor, Shiga inhibitor, Pf growth 96h)
Cc1ccc(N2C(=O)N3[C@H](c4cccc(C)c4)[C@@H]4C(=O)N(Cc5ccccc5)C(=O)[C@@H]4[C@]3(C)C2=O)cc1	Pf growth 48h inconclusive (no result: Cycloheximide cs, Shiga inhibitor)
Cc1nc2ccc(NC(=O)c3ccc(S(=O)(=O)N(C)C)cc3)cc2s1	Pf growth 48h inconclusive, HCV inhibitor inconclusive, Pf growth 96h inconclusive
O=C(Nc1cccnc1)c1cc(-c2cccs2)on1	Pf growth 96h 10µM (no result: HCV inhibitor)
COc1cc2c(cc1OC)/C(=C/C(=O)c1ccccc1F)NCC2	none
COc1cc(C(c2c(C)[nH][nH]c2=O)c2c(C)[nH][nH]c2=O)ccc1OC(=O)c1ccccc1OC	none (no result: Pf growth 48h, HCV inhibitor, Pf growth 96h, AMA1 RON2 block)
COc1cccc(NC(=O)C(=O)NCCc2ccc(F)cc2)c1	Cycloheximide cs 41, Shiga inhibitor 91
COc1cccc(C=Nc2ccccc2C(=O)Nc2ccccc2)c1O	Cycloheximide cs 54.6, Shiga inhibitor 77.5
CCCC(=O)Nc1ccc2c(c1)nc(CCNC(=O)c1ccccc1)n2C	none (no result: Pf growth 48h)
CCOC(=O)c1ccc2c(c1)n(Cc1ccccc1)c(C)[n+]2CC	Pf growth 48h inconclusive
Cc1ccc(S(=O)(=O)NCc2ccc(C(=O)NCCc3ccc(S(N)(=O)=O)cc3)cc2)cc1	none
CN1CCN(CCCNCc2cn(CCC#N)c3ccccc23)CC1	AMA1 RON2 block inconclusive (no result: Pf growth 48h)
COc1ccc(CCN2CC(C(=O)NCc3nc(C)c(C)s3)CCC2=O)cc1 (centres undefined)	Pf growth 96h inconclusive (no result: HCV inhibitor)
c1ccc2nc3c(nc2c1)OCC1CCCCN31 (centres undefined)	Cycloheximide cs 54, Shiga inhibitor 108
CC(C)CC(=O)Nc1ccc(N2CCOCC2)cc1	Shiga inhibitor 89 (no result: Pf growth 96h)
CCOc1ccc(S(=O)(=O)Nc2cccc(C(=O)N(C)Cc3cccc(OC)c3OC)c2)cc1	none
COc1ccc(NC(=O)C2=Cc3cccc(OC)c3OC2)cc1	Cycloheximide cs 31, HCV inhibitor inconclusive, Shiga inhibitor 60
OC1CCCN(c2c3c(nc4cc(-c5cccc(Cl)c5)nn24)CCC3)C1 (centres undefined)	Pf growth 48h 4.65µM, HCV inhibitor inconclusive
COCC(C)n1c(C)cc(C(=O)CSc2nnc(N)s2)c1C (centres undefined)	Cycloheximide cs 24.2, Pf growth 48h inconclusive (no result: Pf growth 96h)
COc1ccc(CCNC(=O)CSc2ccccn2)cc1OC	none
CCN(CC)S(=O)(=O)c1ccc(C2=NOC3(C2)N(C)c2ccccc2C3(C)C)cc1 (centres undefined)	Pf growth 48h 12µM, Pf growth 96h 13µM
CCOc1ccc(C(=O)NC(C(=O)NCC2CCCO2)C(C)C)cc1 (centres undefined)	none
CCN(c1cccc(C)c1)C(C(=O)Nc1ccc(OC)cc1)c1cc2c(cc1[N+](=O)[O-])OCO2 (centres undefined)	Cycloheximide cs 11.1, Pf growth 96h inconclusive
COc1ccc(Nc2cc(Nc3cccc(OC)c3)ncn2)cc1	Cycloheximide cs 54, Shiga inhibitor 56, Pf growth 96h inconclusive
O=C(Nc1ccccc1Cl)N1CCN(c2ccccn2)CC1	none
O=C(O)c1cc(N/N=C/c2cccnc2)ccc1Cl	Cycloheximide cs 63, Shiga inhibitor 133
O=c1cc(CSc2ccccc2)[nH]c(=S)[nH]1	none
CNC(=O)[C@H]1O[C@@H](n2cnc3c(NCc4cccc(I)c4)ncnc32)[C@H](O)[C@@H]1O	Pf growth 48h inconclusive, Pf growth 96h inconclusive (no result: Cycloheximide cs, Shiga inhibitor)
COc1cccc(C2CC(c3cccs3)=NN2S(C)(=O)=O)c1OC (centres undefined)	none
CSCCC(NC(=O)C1CC1)c1nc2ccccc2[nH]1 (centres undefined)	none
Cc1ccc(S(=O)(=O)N[C@H](C(=O)NCC2CCC(C(=O)O)CC2)C(C)C)cc1 (some centres undefined)	none
COc1ccc(C(=O)Nc2ccc3[nH]ncc3c2)cc1	Cycloheximide cs 19, Shiga inhibitor 53
Cc1cc(NC(=O)C(C)C)ncc1NC(=O)c1ccccn1	Cycloheximide cs 30, Shiga inhibitor 129
OCCCc1cn(-c2ccccc2)c2ccccc12	HCV inhibitor 10µM, Pf growth 96h inconclusive
C=CCSc1nnc(-c2cccnc2)o1	Cycloheximide cs 15, Shiga inhibitor 22

Bioassay records from PubChem BioAssay.
